The record followed here is ChEMBL document CHEMBL4513141, “CO-ADD screening of NIH (USA) - Clinical Collection” (2021).

In one experiment the test system is Staphylococcus aureus. The conditions noted are these: Concentration 20 uM; ASSAY_TEST Inhibition of Bacterial Growth; detection method Absorption (OD600); MEDIA CAMHB; plate type 384well; NBS; CORNING #3640; time 18 hr.
In the next experiment the test system is Escherichia coli. The conditions noted are these: Concentration 20 uM; ASSAY_TEST Inhibition of Bacterial Growth; detection method Absorption (OD600); MEDIA CAMHB; plate type 384well; NBS; CORNING #3640; time 18 hr.

Structures are written as SMILES. Measured potencies and affinities stand elsewhere.

In general, Inhibition refers to the relative decrease from the control value, in per cent. `Cc1ccnc2c1NC(=O)c1cccnc1N2C1CC1` [NEVIRAPINE]: the Inhibition in the experiment with Staphylococcus aureus is reported as 12.92%; in the experiment on Escherichia coli, -0.52%.
Take `CNCC(O)c1ccc(O)cc1` (configuration not stated) [OXEDRINE]: the values for the Inhibition with Staphylococcus aureus and with Escherichia coli were -16.09% and 6.6%, respectively.
Taken in the same sequence, the figures for `Cl.O.Oc1cc2c(cc1O)[C@H]1c3ccccc3CN[C@@H]1CC2` were 11.17% and 6.66%.
For the molecule `CC(C(=O)O)c1ccc(-c2ccccc2)c(F)c1` (configuration not stated) [FLURBIPROFEN], the Inhibition is 10.54% in the experiment on Staphylococcus aureus and -5.67% in the experiment on Escherichia coli.
For `C[C@]12CC[C@H]3[C@@H](CCC4=CC(=O)CC[C@@H]43)[C@@H]1CC[C@@H]2O` [NANDROLONE], the Inhibition in the experiment on Staphylococcus aureus is recorded as -0.13%; with Escherichia coli it was 1.44%.
Taken in the same sequence, the figures for `Cc1c(OCC(F)(F)F)ccnc1C[S+]([O-])c1nc2ccccc2[nH]1` (configuration not stated) [LANSOPRAZOLE] were 16.66% and -0.87%.
For the molecule `COc1cc([C@@H]2c3cc4c(cc3[C@H](O)[C@H]3COC(=O)[C@H]23)OCO4)cc(OC)c1OC` [PODOFILOX], the values for the Inhibition in the experiment with Staphylococcus aureus and in the experiment with Escherichia coli were 6.19% and 3.91%, respectively.
With `Brc1c(NC2=NCCN2)ccc2nccnc12` [BRIMONIDINE], the Inhibition is 7.02% with Staphylococcus aureus and -2.73% in the experiment on Escherichia coli.
Turning to `CN1CCC[C@H]1c1cccnc1` [NICOTINE], the Inhibition in the experiment with Staphylococcus aureus was -15.48%; with Escherichia coli it was 6.98%.
Turning to `CCN(C(C)=O)c1cccc(-c2ccnc3c(C#N)cnn23)c1` [ZALEPLON], the Inhibition in the experiment with Staphylococcus aureus came out at 2.73%; in the experiment with Escherichia coli it was 4.96%.
The like results for `C=C(C)CN1CC[C@]23c4c5ccc(O)c4O[C@H]2c2[nH]c4ccccc4c2C[C@@]3(O)C1C5.Cl.O` were, in that order, 1.35% and 1.94%.
As for `C[C@]12CC[C@H](O)CC1=CC[C@@H]1[C@@H]2CC[C@@]2(C)[C@H]1CC[C@]2(C)O` [METHANDRIOL], the Inhibition in the experiment with Staphylococcus aureus was found to be 0.46%; in the experiment with Escherichia coli, 5.99%.
The like results for `CC(C)[C@]12O[C@H]1[C@@H]1O[C@]13[C@]1(O[C@H]1C[C@H]1C4=C(CC[C@@]13C)C(=O)OC4)[C@@H]2O` [TRIPTOLIDE] were, in that order, 14.16% and -9.75%.
Taken in the same sequence, the figures for `CN(C)CCC=C1c2ccccc2CCc2ccccc21.Cl` [AMITRIPTYLINE HYDROCHLORIDE] were 5.1% and 1.2%.
The like results for `CN[C@@H]1C[C@@H](c2ccc(Cl)c(Cl)c2)c2ccccc21.Cl` [INDATRALINE HYDROCHLORIDE] were, in that order, -18.12% and 7.7%.
In the case of `COc1ccc(C(CN(C)C)C2(O)CCCCC2)cc1.Cl` (configuration not stated) [VENLAFAXINE HYDROCHLORIDE], the results for the Inhibition with Staphylococcus aureus and in the experiment with Escherichia coli were 5.17% and 7.16%, respectively.
